# PubChem BioAssay (NCATS)
# Records with an inconclusive call do not appear. Entries that show only a call come without a potency. The source made the active and inactive calls. The call rests on the fitted dose curve; in most records, active means well fitted curve in the direction sought with a large enough effect; inconclusive means small, poorly fitted or top-dose-only effect, or another doubt; inactive means no such curve, though single readings can be large; an effect the other way counts as inactive or inconclusive.
# Tests used:
# UISO = assay: qHTS assay to identify novel small-molecules to repurpose for Merkel cell carcinoma treatment (AID 1296009); settings: MCC and control cell lines, CellTiter-Glo viability, 72 h; series mostly up to 46 µM; further: nearly all actives have a fitted effect of over 60% in size
# Method in brief: (§1)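 Cell viability measured by CellTiter-Glo following 72 hr compound treatment at 37 degree celsius, with NPC and MIPE libraries tested in 8- and 11-point concentration series.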
# WaGa = assay: as above; settings: MCC and control cell lines, CellTiter-Glo viability, 72 h; series mostly up to 46 µM
# Method in brief: as §1
# C33A = assay: Primary qHTS to identify gynecologic anti-cancer compounds using libraries of approved drugs and bioactive compounds (AID 1345084); settings: Gynecologic cancer cell panel viability, ATPlite luminescence, 48 h; series mostly up to 57.5 µM; further: nearly all actives have a fitted effect of over 55% in size
# Method in brief: (§2)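 Five-point cytotoxicity, 48 h drug exposure at 37 C, 5% CO2, on cells seeded 16 h beforehand. ATP content read by ATPlite luminescence.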
# CASKI = assay: as above; settings: Gynecologic cancer cell panel viability, ATPlite luminescence, 48 h; series mostly up to 57.5 µM
# Method in brief: as §2
# Es-2 = assay: as above; settings: Gynecologic cancer cell panel viability, ATPlite luminescence, 48 h; series mostly up to 57.5 µM
# Method in brief: as §2
# HeLa = assay: as above; settings: Gynecologic cancer cell panel viability, ATPlite luminescence, 48 h; series mostly up to 57.5 µM
# Method in brief: as §2
# Hek293T = assay: as above; settings: Gynecologic cancer cell panel viability, ATPlite luminescence, 48 h, control line for the selectivity index; series mostly up to 57.5 µM
# Method in brief: as §2
# JEG-3 = assay: as above; settings: Gynecologic cancer cell panel viability, ATPlite luminescence, 48 h; series mostly up to 57.5 µM
# Method in brief: as §2
# OV90 = assay: as above; settings: Gynecologic cancer cell panel viability, ATPlite luminescence, 48 h; series mostly up to 57.5 µM
# Method in brief: as §2
# CAOV3 = assay: as above; settings: Gynecologic cancer cell panel viability, ATPlite luminescence, 48 h; series mostly up to 57.5 µM
# Method in brief: as §2
# Potency means the concentration at half of the fitted maximal effect.
Structure (SMILES),Potency (UISO),Potency (WaGa),Potency (C33A),Potency (CASKI),Potency (Es-2),Potency (HeLa),Potency (Hek293T),Potency (JEG-3),Potency (OV90),Potency (CAOV3)
CC(=O)OCC(=O)[C@@]1(OC(C)=O)[C@@H](C)C[C@H]2[C@@H]3C[C@H](F)C4=CC(=O)C=C[C@]4(C)[C@@]3(F)[C@@H](O)C[C@@]21C,inactive,inactive,inactive,inactive,inactive,inactive,inactive,inactive,inactive,–
CC1(C)O[C@@H]2[C@@H](CO[C@@]3(COS(N)(=O)=O)OC(C)(C)O[C@@H]23)O1,inactive,inactive,inactive,inactive,inactive,inactive,inactive,inactive,inactive,–
CC(=O)[C@H]1CC[C@H]2[C@@H]3C[C@H](C)C4=CC(=O)CC[C@]4(C)[C@H]3[C@@H](O)C[C@]12C,inactive,inactive,inactive,inactive,inactive,15.8 µM (active),inactive,inactive,inactive,–
CCN(CCCc1ccccc1)CCCc1ccccc1,inactive,inactive,inactive,inactive,inactive,inactive,inactive,inactive,28.2 µM (active),–
O=C(Nc1ccc(Cl)c(Cl)c1)C1CC1,inactive,inactive,inactive,inactive,inactive,inactive,inactive,inactive,inactive,inactive
CNCC[C@@H](Oc1ccccc1C)c1ccccc1,inactive,inactive,inactive,inactive,–,inactive,inactive,inactive,inactive,inactive
C[C@@H]1C[C@H]2[C@@H]3C[C@H](F)C4=CC(=O)C(Cl)=C[C@]4(C)[C@@]3(F)[C@@H](O)C[C@]2(C)[C@@]1(O)C(=O)CO,inactive,inactive,inactive,inactive,inactive,inactive,inactive,inactive,inactive,–
Cc1cc2c(cc1CC(=O)c1sccc1S(=O)(=O)Nc1onc(C)c1Cl)OCO2,inactive,inactive,inactive,inactive,inactive,inactive,inactive,inactive,inactive,–
NC[C@H]1O[C@H](O[C@H]2[C@H](O)[C@@H](O[C@H]3O[C@H](CO)[C@@H](O)[C@H](N)[C@H]3O)[C@H](N)C[C@@H]2N)[C@H](N)[C@@H](O)[C@@H]1O,inactive,inactive,inactive,inactive,inactive,inactive,inactive,inactive,inactive,–
C[C@]12CCC(=O)C=C1CC[C@H]1[C@@H]3CC[C@](O)(C(=O)CO)[C@@]3(C)C[C@H](O)[C@@]12F,inactive,inactive,inactive,inactive,inactive,inactive,inactive,inactive,inactive,–
CC(C)(CO)[C@@H](O)C(=O)NCCCO,inactive,inactive,inactive,inactive,inactive,inactive,inactive,inactive,inactive,–
Cc1c(C)n(Cc2ccccc2)c2ccc(C(=O)OCCN(C)C)cc12,inactive,inactive,inactive,inactive,inactive,inactive,inactive,inactive,inactive,–
CC1(C)O[C@@H]2C[C@H]3[C@@H]4C[C@H](F)C5=CC(=O)CC[C@]5(C)[C@H]4[C@@H](O)C[C@]3(C)[C@]2(C(=O)CO)O1,inactive,inactive,inactive,inactive,inactive,inactive,inactive,inactive,inactive,–
C[C@H](O)C(=O)Nc1c(I)c(C(=O)NC(CO)CO)c(I)c(C(=O)NC(CO)CO)c1I,inactive,inactive,inactive,inactive,inactive,inactive,–,inactive,–,inactive
C[C@@H]1C[C@H]2[C@@H]3CCC4=CC(=O)C=C[C@]4(C)[C@@]3(F)[C@@H](O)C[C@]2(C)[C@H]1C(=O)CO,inactive,inactive,inactive,inactive,inactive,inactive,inactive,inactive,inactive,–
CN1CCN(CCCN2c3ccccc3Sc3ccc(S(=O)(=O)N(C)C)cc32)CC1,inactive,–,inactive,inactive,inactive,inactive,inactive,inactive,–,inactive
O=C1[C@H]2CCCC[C@H]2C(=O)N1CCCCN1CCN(c2nsc3ccccc23)CC1,10.6 µM (active),–,inactive,inactive,inactive,inactive,–,inactive,–,inactive
Cc1cccc(C)c1NC(=O)CN1CCN(CCCC(c2ccc(F)cc2)c2ccc(F)cc2)CC1,inactive,inactive,–,inactive,inactive,–,inactive,inactive,–,–
Oc1c(I)cc(Cl)c2cccnc12,16.8 µM (active),23.7 µM (active),–,inactive,–,inactive,–,inactive,–,inactive
COCc1c(C(C)C)nc(C(C)C)c(/C=C/[C@@H](O)C[C@@H](O)CC(=O)O)c1-c1ccc(F)cc1,0.473 µM (active),1.06 µM (active),–,inactive,–,1.78 µM (active),–,–,1.78 µM (active),7.08 µM (active)
